Compounds with a hit are over-represented: about 2.5% of the library has one in this group of screens.
Cruzain inh Det: qHTS Assay for Promiscuous and Specific Inhibitors of Cruzain (with detergent) | Cruzipain (Trypanosoma cruzi), P25779 | purified cruzain, Z-FR-AMC fluorescence, 0.01% Triton | Potency, µM, for inactives: max response, negative = inhibition, most hits filed as inhibitors | 200,000 tested, 0.43% active | AID 1478, 2009;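 also: plate controls were neutral wells for no effect and buffer without enzyme for full effect; nearly all actives have a fitted effect of over 40% in size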
Target sequence (P25779 123-467 limits assumed): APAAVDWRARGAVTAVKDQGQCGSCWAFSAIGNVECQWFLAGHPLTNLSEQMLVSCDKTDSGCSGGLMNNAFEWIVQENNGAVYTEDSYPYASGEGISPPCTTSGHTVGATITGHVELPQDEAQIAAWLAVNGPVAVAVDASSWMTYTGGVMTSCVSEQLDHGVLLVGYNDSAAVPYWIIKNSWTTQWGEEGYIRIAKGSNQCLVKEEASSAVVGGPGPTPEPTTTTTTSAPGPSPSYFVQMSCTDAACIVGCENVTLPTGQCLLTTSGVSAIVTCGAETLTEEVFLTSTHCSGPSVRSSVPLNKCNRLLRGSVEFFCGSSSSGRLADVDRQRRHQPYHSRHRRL
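Enzyme 1.5 nM, Z-FR-AMC 2 uM, NaOAc 100 mM pH 5.5, DTT 5 mM, Triton X-100 0.01%; 15 min RT compound preincubation; kinetic ex360/em450, 60 s delta.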
Cruzain noTriton: qHTS Assay for Promiscuous and Specific Inhibitors of Cruzain (without detergent); purified cruzain, Z-FR-AMC fluorescence, no detergent; Potency, µM, for inactives: max response, negative = inhibition, most hits filed as inhibitors; 200,000 tested, 2.3% active; Cruzipain (Trypanosoma cruzi), P25779;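 also: plate controls were enzyme without inhibitor for no effect and buffer without enzyme for full effect; nearly all actives have a fitted effect of over 40% in size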
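Purified cruzain at 1.5 nM, pre-incubated 15 min with compound at room temperature in 100 mM sodium acetate pH 5.5, 5 mM DTT, 0.00005% Triton X-100. Reaction started with 2 uM Z-FR-AMC; AMC fluorescence increase over 60 s gives rate.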
* = called active by the depositor; ! = not confirmed by another sample. Calls follow the shape of the dose curve; as a rule, active = well fitted curve in the direction sought with a large enough effect; inconclusive = small, poorly fitted or top-dose-only effect, or another doubt; inactive = no such curve, though single readings can be large; an effect the other way counts as inactive or inconclusive. Potency is read from the fitted curve at half-maximal effect.

For Cc1ccc(SCc2nc(-c3ccc(C(=O)NCc4ccc(Cl)cc4)cc3)oc2C)cc1 the results were Cruzain inh Det -0.5% and Cruzain noTriton 6.7%.
COc1ccc(Nc2oc(COc3ccccc3F)nc2C#N)cc1 was read as Cruzain inh Det -21.4% and Cruzain noTriton 25.1µM*.
For CNC1=C(Br)C(=O)c2ccncc2C1=O the results were Cruzain inh Det -5.7% and Cruzain noTriton -9.8%.
`c1nc(N2CCOCC2)c2cc(-c3ccoc3)ccc2n1` gave Cruzain inh Det -6.0% and Cruzain noTriton -11.2%.
Screening Oc1ccc(Br)cc1-c1cc(-c2ccccc2)n[nH]1 returned Cruzain inh Det -14.1% and Cruzain noTriton -15.3%.
Screening c1ccc(-c2cn(-c3ccccc3)c3ncnc(N4CCN(c5ccccc5)CC4)c23)cc1 returned Cruzain inh Det -0.8% and Cruzain noTriton 8.6%.
Screening CCOC(=O)c1c(N2C(=O)Nc3cc(Cl)c(Cl)cc3N2O)sc2c1CCCCC2 returned Cruzain inh Det 25.1µM* and Cruzain noTriton 13.7%.
`COc1ccc2c(c1)CCc1c(C(=O)Nc3cc(C)n(Cc4ccc(Cl)cc4)n3)noc1-2` gave Cruzain inh Det -3.3% and Cruzain noTriton 12.6µM*.
N#CCCN/N=C(/Cc1nc2ccccc2[nH]1)c1ccc(Cl)cc1 was read as Cruzain inh Det -0.7% and Cruzain noTriton 25.1µM*.
`Cn1cc(C2=C(c3ccc(Cl)cc3Cl)C(=O)NC2=O)c2ccccc21` gave Cruzain inh Det -7.0% and Cruzain noTriton 12.7%.
For Cc1cc(=O)n2nc(N(C)CC(=O)NCc3ccc(Cl)cc3)sc2n1 the results were Cruzain inh Det 0.3% and Cruzain noTriton -2.3%.
For O=C(N/N=C/C=C/c1ccccc1[N+](=O)[O-])c1cc(-c2ccccc2)n[nH]1 the results were Cruzain inh Det -18.4% and Cruzain noTriton 25.1µM*.
Screening CCC(c1nnnn1Cc1ccco1)N(Cc1ccccc1OC)Cc1cc2cc(C)ccc2[nH]c1=O (centres undefined) returned Cruzain inh Det -8.6% and Cruzain noTriton -12.8%.
CC(C)CCCC(C)C1CCC2C3CC[C@H]4CC(=O)CC[C@@]4(C)C3CC[C@@]12C (some centres undefined) was read as Cruzain inh Det 2.8% and Cruzain noTriton -6.6%.
Screening O=C(CSc1nccn1Cc1ccco1)Nc1cc(C(F)(F)F)ccc1Cl returned Cruzain inh Det -7.2% and Cruzain noTriton -8.3%.
COC(=O)Cn1c(=NC(=O)c2ccc(Cl)s2)sc2cc(F)ccc21 was read as Cruzain inh Det -9.3% and Cruzain noTriton 25.1µM*.
Screening CC1(C)SC2C(NC(=O)C(NC(=O)N3CCNC3=O)c3ccccc3)C(=O)N2C1C(=O)O (centres undefined) returned Cruzain inh Det 1.9% and Cruzain noTriton -0.9%.
For COc1ccc(C2NC(=O)c3sc(=S)n(-c4ccccc4)c3N2)cc1 (centres undefined) the results were Cruzain inh Det -0.1% and Cruzain noTriton 25.1µM*.
For COc1ccc(C(C(=O)NC2CCCCC2)N(C(=O)c2sc(C)nc2C)c2ccc(OC)cc2)cc1 (centres undefined) the results were Cruzain inh Det 3.3% and Cruzain noTriton inconclusive.
Cc1ccc(Cn2cc(CCC(=O)NC3CCC(C)CC3)c3ccccc32)cc1 (centres undefined) was read as Cruzain inh Det -6.6% and Cruzain noTriton 13.4%.
CCCCNC(=O)CSc1nc2ccccc2c(=O)n1Cc1ccc2c(c1)OCO2 was read as Cruzain inh Det 5.8% and Cruzain noTriton 20µM*.
`CCN(c1ccc(OC)cc1)S(=O)(=O)c1ccc2[nH]c(=O)ccc2c1` gave Cruzain inh Det -6.9% and Cruzain noTriton -23.5%.
`N#Cc1ccc(-n2c(-c3ccccc3)nnc2-c2ccccc2)cc1C#N` gave Cruzain inh Det -10.5% and Cruzain noTriton 20µM*.
`COc1ccc(Br)cc1C1CC(=O)N2CN(Cc3ccccc3)CSC2=C1C#N` (centres undefined) gave Cruzain inh Det inconclusive and Cruzain noTriton 31.6µM*.
`CC1CCCC(C)N1C(=O)CSc1nnc(NC(=O)Cc2cccs2)s1` (centres undefined) gave Cruzain inh Det 2.0% and Cruzain noTriton 3.7%.
`N#Cc1cc2c(=O)n3ccccc3nc2n(CCN2CCOCC2)c1=O` gave Cruzain inh Det -5.2% and Cruzain noTriton 9.2%.
Cc1ccc(C(=O)NC(NC(=S)Nc2ccc(S(N)(=O)=O)cc2)C(Cl)(Cl)Cl)cc1 (centres undefined) was read as Cruzain inh Det -16.9% and Cruzain noTriton -4.4%.
For COc1cccc(NC(=O)/C(C#N)=C/c2c(C)n(Cc3ccccc3)c3ccccc23)c1 the results were Cruzain inh Det -2.6% and Cruzain noTriton 7.94µM*.
O=c1oc2c(CN3CCOCC3)c(O)ccc2c2c1CCC2 was read as Cruzain inh Det inconclusive and Cruzain noTriton -75.7%.
Screening CC(Oc1ccc(-c2ccccc2)c(F)c1)c1ccn(S(=O)(=O)c2ccc(Cl)cc2)n1 (centres undefined) returned Cruzain inh Det 10.7% and Cruzain noTriton inconclusive.
Screening C[C@@H](C(=O)Nc1ccc2ccccc2c1)[C@@H]1C[C@@]1(C)[C@@H](NC(=O)Oc1ccc(F)cc1)c1ccccc1 returned Cruzain inh Det 3.2% and Cruzain noTriton 7.94µM*.
`O=C(NCc1ccccc1)c1ccc2nc(-c3ccco3)c(-c3ccco3)nc2c1` gave Cruzain inh Det inconclusive and Cruzain noTriton 7.94µM*.
O=S(=O)(c1ccc(-c2nnc(SCc3nnc(-c4ccccc4)o3)o2)cc1)N1CCCC1 was read as Cruzain inh Det 0.1% and Cruzain noTriton inconclusive.
For CCOC(=O)N1CCc2c(sc3c2c(=O)n(Cc2ccccc2)c(=O)n3CC(=O)Nc2cccc(CC)c2)C1 the results were Cruzain inh Det -0.8% and Cruzain noTriton -17.4%.
Screening CCCCOC(=O)Nc1nnc(-c2ccccc2OC)s1 returned Cruzain inh Det 2.4% and Cruzain noTriton 15.8µM*.
For Cc1ccc(-c2nc3ccccc3n2C)o1 the results were Cruzain inh Det -2.2% and Cruzain noTriton 3.8%.
O=C(c1ccccc1)c1c2c(cc3sc4ccccc4[n+]13)-c1cccc3cccc-2c13 was read as Cruzain inh Det -23.3% and Cruzain noTriton 25.1µM*.
Screening CN1CCN(C(=O)c2ccc(C3SCC(=O)N3Cc3ccco3)cc2)CC1 (centres undefined) returned Cruzain inh Det 3.3% and Cruzain noTriton -5.3%.
`COc1ccc(-c2noc(CNC(=O)c3ccccc3Br)n2)cc1` gave Cruzain inh Det -0.9% and Cruzain noTriton 5.4%.
COC[C@H]1OC(=O)c2coc3c2[C@@]1(C)C1=C(C3=O)[C@H]2CCC(=O)[C@@]2(C)C[C@H]1OC(C)=O was read as Cruzain inh Det -8.1% and Cruzain noTriton 7.1%.
`Cc1ccc(NC(=O)CN2C(=O)NC3(CCC(C)CC3)C2=O)c(Cl)c1` (centres undefined) gave Cruzain inh Det 3.3% and Cruzain noTriton -13.7%.
`Cc1cccc(-n2c(=O)c3c(c4cc(C)ccc4n3C)n(CC(=O)Nc3ccc(C)cc3C)c2=O)c1` gave Cruzain inh Det -1.9% and Cruzain noTriton -3.1%.
Screening CCn1c2ccccc2c2cc(/C=N/NC(=O)c3ccccc3)ccc21 returned Cruzain inh Det inconclusive and Cruzain noTriton 31.6µM*.
CCc1ccc(OCC(=O)Nc2cc3oc4ccccc4c3cc2OC)cc1 was read as Cruzain inh Det 0.3% and Cruzain noTriton 1.0%.
COC(=O)[C@H]1CC2(CC=C(C)C)C(=O)[C@@](CC=C(C)C)(C(=O)C(C(=O)c3ccccc3)=C2OC)C1(C)C (tested in a mixture with another compound) was read as Cruzain inh Det 4.4% and Cruzain noTriton inconclusive.
